High-throughput results as filed in PubChem BioAssay.
This excerpt belongs to a sample that is enriched for hits.
Pf Dd2 inh – Plasmodium falciparum Dd2 growth inhibition. P. falciparum Dd2 growth, SYBR Green, 72 h. Potency, µM (series often up to 28.9 µM), usual class: inhibitors. actives 4.3% (n = 120,000); active means well fitted inhibition curve with a large enough effect; further: nearly all actives have a fitted effect of over 65% in size
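Infected erythrocytes (Dd2, 0.3% parasitemia, 2.5% hematocrit final) are added to compound in RPMI-1640/Albumax II medium, grown 72 h at 37C in low oxygen, then lysed with saponin/Triton-X containing SYBR Green and read by fluorescence.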
Numbers stand for hits; - = inactive; [ ] = dose if it differs, or a comment.

SMILES	Pf Dd2 inh
CN1CCNc2cc(Nc3ccncc3)ncc2C1	-
c1ccc(Nc2cc3c(cn2)NCCN(Cc2ccccn2)C3)cc1	-
COc1cccc(S(=O)(=O)NCC(=O)N2CCCCCNC(=O)CC2c2ccccc2)c1 (stereo unspecified)	-
COC(=O)[C@@H]1Cc2c([nH]c3ccccc23)[C@H]2C[C@@H](NCc3cccnc3)C[C@@H](c3ccc(F)c(F)c3)N21	-
C=Cc1ccc(Cn2c(C)c(CNCc3cccc(Br)c3)c(C(=O)O)c2C)cc1	-
c1ccc(Cn2cc(CN3CCCC3)c(-c3ccc4c(c3)OCO4)n2)cc1	11.2µM
Cc1ccc2oc(N3CCCC4(CCC(=O)N(Cc5cccnc5)C4)C3)nc2c1 (stereo unspecified)	-
Cn1cc(CN2CCn3c(nnc3[C@@H]3C[C@@H](O)CN3Cc3cccnc3)C2)c2ccccc21	-
O=C1c2c(nc(COc3ccc(Cl)cc3)n2Cc2ccccc2)NCCN1CC1CCOCC1	-
CC(C)NC(=O)c1nc(-c2cccc(C(F)(F)F)c2)c2ccccn12	-
CC(=O)N1CCC(C(=O)NCCc2ncc(C)n2C2CCC2)CC1	-
COc1ccc(CN2CCC(O)(c3csc(CN4CCN(C)CC4)n3)CC2)cc1	-
CN1CCCCCCN(C(=O)C2CC2)[C@H]2CCC[C@H]2C1=O	-
O=C(NC1CC1)c1ccc(CC2CCN(C(=O)c3ccc4ccccc4n3)CC2)cc1	2µM
COc1cccc(N2CC(C(=O)NCc3ccc(F)cc3)NC2=O)c1 (stereo unspecified)	-
COc1cc(=O)n2c(c1C(=O)Nc1ccc(F)cc1F)CCCC2	-
COC(=O)c1ccc2c(c1)nc1n2[C@@H](CNC2CCCCC2)COC1	-
O=C(C[C@@H]1C[C@H]2O[C@H](CNCc3cnccc3C(F)(F)F)[C@@H](O)[C@H]2O1)N1CCOCC1	-
CC(C)(C)OC(=O)N1CCC(c2c(C(=O)NCc3ccc(F)cc3)cnn2-c2ccc(F)cc2)CC1	-
Cc1ccc(S(=O)(=O)N2CCCC(Cn3c(C4CC4)nc4cccnc43)C2)c(C)c1 (stereo unspecified)	-
COc1ccc(Cl)cc1NC(=O)c1c(NCc2sccc2C)sc2c1CCCC2	13µM
COc1ccc(C(=O)N2CCC(CC(=O)NCc3ccccc3)C2)cc1 (stereo unspecified)	-
Cn1c(N2CCN(C(=O)Cn3nc4c(cc3=O)CCCCC4)CC2)nc2ccccc21	-
CCOc1ccccc1NC(=O)c1c(NC(=O)C(C)Oc2ccc(Cl)cc2)sc2c1CCCCC2 (stereo unspecified)	10µM
CCN1c2cc(C(=O)Nc3cc(C)ccc3OC)ccc2C(=O)N2CCCCCC21 (stereo unspecified)	6.31µM
SMILES	Pf Dd2 inh
Cn1c(C(=O)O)cc2c1CCN(Cc1ccc(F)cc1)C2	-
Cc1cccc(C)c1CN1CCC2(Cc3ccccc3CNC2=O)C1 (stereo unspecified)	-
CC1(c2ccccc2)N(Cc2ccccc2)C(=O)OC12CCN(Cc1cccnc1N)CC2 (stereo unspecified)	-
COc1ccccc1N1CCN(c2ncc3c(n2)CCN(Cc2ccccc2F)C3)CC1	-[5.79 µM]
Cc1cccnc1NC(=O)Cn1nc2c(cc1=O)CCCCC2	-
COc1ccc(C2Cn3nnc(-c4noc(CCc5cccc(OC)c5)n4)c3CO2)cc1 (stereo unspecified)	-
C=CCOC(=O)C1=C(C)N=C2SC=C(CC(=O)N3CCCC3)N2C1c1cccc(OC)c1OC (stereo unspecified)	5µM
Cn1cc(CC(=O)N2CCCc3ncc(C(=O)NCCN4CCCC4)cc32)c2ccccc21	-
COc1ccc(F)cc1-c1ccc(CN)cc1	-
COC(=O)[C@@H](C)NC(=O)[C@H]1CN(S(=O)(=O)c2ccccc2)CCN1C(=O)NC1CCCCC1	-
COc1ccc(C(=O)N2CCCC3(C2)C(=NC2CCCC2)NC(=O)N3c2cccc(OC)c2)cc1 (stereo unspecified)	-
CCN(CC)C(=O)N1CCC(n2c(C)cnc2C2CCOCC2)CC1	-
O=C(NC1CCCCCC1)c1ccc2c(c1)sc1nc(-c3ccc(F)cc3)cn12	-
CCCS(=O)(=O)c1c(S(=O)(=O)CCC)c2cc(C(C)(C)C)ccn2c1C(=O)c1ccc(OC)c(OC)c1	2.8µM
COC(=O)c1ccc2nc(C[C@@H]3C[C@@H](C(C)C)[C@H](CNC4CCOCC4)C=C3C)[nH]c2c1	-
O=C(Cc1ccccc1Cl)Nc1cccc(-c2nnc3n2CCCC3)c1	7.1µM
COc1ccc(C(=O)N[C@@H]2CCC[C@@H]2C(=O)N2CCCCC2)cc1	-
c1ccc(-c2noc(-c3nc(C4CC4)no3)n2)cc1	-
COc1ccc(C)cc1NC(=O)N1C[C@@H](F)C[C@H]1C(=O)N1CCCCC1	-
Cc1ccc(CN2C(=O)c3ccccc3Sc3ccc(C(=O)NCCCN4CCOCC4)cc32)cc1	-
CCOC(=O)c1cccc(NC(=O)CCn2c(-c3ccc(F)cc3)cc(C(=O)OCC)c2C)c1	0.1µM
COc1ccc(N2CCN(c3nc(C(=O)NCc4ccccc4C)cs3)CC2)cc1	8.9µM
C[S+](=O)([O-])c1ccc(-c2nc(C(=O)N3CCOCC3)n3ccccc23)cc1	-
O=C(NCc1ccc(F)cc1)c1nc(-c2cccc(F)c2)c2cnccn12	2.5µM
CCCNC(=O)N1CCc2c(sc3ncnc(N4CCN(C)CC4)c23)C1	-
SMILES	Pf Dd2 inh
COCC1CN(S(=O)(=O)c2ccc(C#N)cc2)CC12CCNCC2 (stereo unspecified)	-
Cc1ccc(C(=O)N2CCCN(c3cc(-c4ccc(Cl)cc4)[nH]n3)CC2)cn1	6.3µM
CC(C)Oc1ccc2c(NC(=O)CCn3cnnn3)nn(CC(F)(F)F)c2c1	-
CCOc1ccc2nc(N3CCC(C(=O)Nc4ccc(Br)cc4F)CC3)sc2c1	-
Cc1ccc(C(=O)N2CCc3nc(C4CC4)nc(-c4ccc(Cl)cc4)c3C2)cc1	-
O=C1CCCCC(C(=O)NCc2ccco2)N1 (stereo unspecified)	-
COC(=O)C1=C(C)N=C2SC=C(CC(=O)NCCc3cccs3)N2C1c1cccc(OC)c1 (stereo unspecified)	-
Cc1ccc(Cl)cc1N1CCN(c2nc3ccc(C(=O)c4ccccc4)cc3n3cnnc23)CC1	-
O=C(CC[C@H]1NC(=O)c2ccccc2NC1=O)Nc1nnc(Cc2ccccc2)s1	-
COc1cc(=O)n2c(c1C(=O)Nc1ccccc1C)CCCC2	-
Cc1ccc(C2Cn3cnc(C(=O)N4CCC(C(=O)NCc5ccccc5Cl)CC4)c3CO2)cc1 (stereo unspecified)	-
CC(C)c1ccc(CN2CC(CNC(=O)c3cnn(C)c3)C3(C2)CN(c2ccccc2)C3)cc1 (stereo unspecified)	-
CCc1nncn1C1CCN(S(=O)(=O)c2ccc(OC)cc2)CC1	-
CCN(CC)C(=O)[C@@H]1CCCN1[C@@H](C(=O)NC)C1CC1	-
Cc1nc(C(=O)N2CC(F)(F)C[C@H]2c2nnc(C3CC3)o2)co1	-
Oc1ccccc1CN1CCNc2cc(Nc3ccccc3)ncc2C1	5µM
COc1ccccc1CC(=O)N1CCCc2ncc(C(=O)Nc3ccc(OC)c(OC)c3)cc21	-
CN1CCCCCC(O)c2cc(C(=O)NC3CCN(Cc4ccccc4)CC3)ccc21 (stereo unspecified)	-
CCn1cc(S(=O)(=O)c2cc(C)cc(C)c2)c(=O)c2cc(F)c(N3CCOCC3)cc21	-
CCCc1noc(-c2cccn3c(CNC(=O)c4cc(Cl)ccc4F)nnc23)n1	-
CC(=O)NC[C@@H]1C=C(C)[C@H](CC(=O)O)C[C@H]1C(C)C	-
